Consider 7 compounds from ChEMBL document CHEMBL1961873, “Compounds: GSK PKIS; Assays: Nanosyn kinase panel” (2012).

Structures are written as SMILES.

Assay [1] concerns the target RAC-alpha serine/threonine-protein kinase (Homo sapiens) (UniProt P31749). Particulars: at 0.1 µM.
Assay [2] has the same target. Particulars: at 1 µM.
Assay [3] addresses RAC-beta serine/threonine-protein kinase (Homo sapiens) (UniProt P31751). Particulars: at 0.1 µM.
Assay [4] has the same target. Particulars: at 1 µM.
Assay [5] addresses RAC-gamma serine/threonine-protein kinase (Homo sapiens) (UniProt Q9Y243). Particulars: at 0.1 µM.
Assay [6] has the same target. The conditions noted are these: at 1 µM.
The target of assay [7] is G protein-coupled receptor kinase 6 (Homo sapiens) (UniProt P43250). Particulars: at 0.1 µM.
Sequence of G protein-coupled receptor kinase 6 (Homo sapiens) (P43250 whole entry, looked up): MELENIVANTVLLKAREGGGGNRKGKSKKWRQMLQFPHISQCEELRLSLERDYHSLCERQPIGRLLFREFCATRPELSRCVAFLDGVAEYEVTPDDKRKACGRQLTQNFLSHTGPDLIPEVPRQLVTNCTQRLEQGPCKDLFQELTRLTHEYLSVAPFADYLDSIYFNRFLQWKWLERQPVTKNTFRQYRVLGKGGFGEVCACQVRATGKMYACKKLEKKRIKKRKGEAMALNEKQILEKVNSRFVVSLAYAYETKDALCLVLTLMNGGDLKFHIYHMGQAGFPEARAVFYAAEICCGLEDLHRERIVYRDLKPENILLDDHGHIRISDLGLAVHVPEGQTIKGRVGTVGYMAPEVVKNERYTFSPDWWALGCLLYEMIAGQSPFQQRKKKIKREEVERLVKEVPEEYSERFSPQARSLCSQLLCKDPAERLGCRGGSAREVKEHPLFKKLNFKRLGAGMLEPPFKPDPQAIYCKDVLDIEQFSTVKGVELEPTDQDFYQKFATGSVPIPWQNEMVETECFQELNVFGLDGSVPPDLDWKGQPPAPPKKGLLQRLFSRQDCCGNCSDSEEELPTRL
Assay [8] has the same target. Particulars: at 1 µM.
For assay [9], the target named is T1, Rhodopsin kinase GRK7 (Homo sapiens) (UniProt Q8WTQ7).
T1 sequence (whole entry): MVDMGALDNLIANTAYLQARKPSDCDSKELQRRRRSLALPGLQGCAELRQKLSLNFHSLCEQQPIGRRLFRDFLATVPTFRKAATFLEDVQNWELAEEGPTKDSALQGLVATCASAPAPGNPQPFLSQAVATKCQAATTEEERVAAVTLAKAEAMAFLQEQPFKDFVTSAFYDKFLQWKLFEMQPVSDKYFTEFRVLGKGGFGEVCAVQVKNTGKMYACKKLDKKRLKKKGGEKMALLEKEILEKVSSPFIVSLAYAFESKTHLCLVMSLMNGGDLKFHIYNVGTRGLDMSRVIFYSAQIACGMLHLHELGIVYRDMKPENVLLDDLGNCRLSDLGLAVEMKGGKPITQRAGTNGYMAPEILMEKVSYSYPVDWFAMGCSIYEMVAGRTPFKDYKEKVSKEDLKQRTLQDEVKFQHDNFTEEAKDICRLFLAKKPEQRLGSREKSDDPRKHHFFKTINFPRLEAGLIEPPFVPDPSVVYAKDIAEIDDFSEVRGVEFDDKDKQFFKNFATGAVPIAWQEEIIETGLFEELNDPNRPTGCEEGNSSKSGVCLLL
Particulars: at 0.1 µM.

Assay [10] deals with T1, Rhodopsin kinase GRK7 (Homo sapiens). The conditions noted are these: at 1 µM.
Assay [11] deals with Serine/threonine-protein kinase MRCK alpha (Homo sapiens) (UniProt Q5VT25). The conditions noted are these: at 0.1 µM.
Assay [12] shares this target. Particulars: at 1 µM.
For assay [13], the target named is Serine/threonine-protein kinase MRCK beta (Homo sapiens) (UniProt Q9Y5S2). The conditions noted are these: at 0.1 µM.
Assay [14] has the same target. Particulars: at 1 µM.
Assay [15] concerns the target Ribosomal protein S6 kinase alpha-5 (Homo sapiens) (UniProt O75582). The conditions noted are these: at 0.1 µM.
The target is the same in assay [16]. Particulars: at 1 µM.
Assay [17] has as its target Ribosomal protein S6 kinase alpha-4 (Homo sapiens) (UniProt O75676). Particulars: at 0.1 µM.
Assay [18] has the same target. The conditions noted are these: at 1 µM.
The target in assay [19] is Ribosomal protein S6 kinase beta-1 (Homo sapiens) (UniProt P23443). The conditions noted are these: at 0.1 µM.
Sequence of Ribosomal protein S6 kinase beta-1 (Homo sapiens) (P23443 whole entry, looked up): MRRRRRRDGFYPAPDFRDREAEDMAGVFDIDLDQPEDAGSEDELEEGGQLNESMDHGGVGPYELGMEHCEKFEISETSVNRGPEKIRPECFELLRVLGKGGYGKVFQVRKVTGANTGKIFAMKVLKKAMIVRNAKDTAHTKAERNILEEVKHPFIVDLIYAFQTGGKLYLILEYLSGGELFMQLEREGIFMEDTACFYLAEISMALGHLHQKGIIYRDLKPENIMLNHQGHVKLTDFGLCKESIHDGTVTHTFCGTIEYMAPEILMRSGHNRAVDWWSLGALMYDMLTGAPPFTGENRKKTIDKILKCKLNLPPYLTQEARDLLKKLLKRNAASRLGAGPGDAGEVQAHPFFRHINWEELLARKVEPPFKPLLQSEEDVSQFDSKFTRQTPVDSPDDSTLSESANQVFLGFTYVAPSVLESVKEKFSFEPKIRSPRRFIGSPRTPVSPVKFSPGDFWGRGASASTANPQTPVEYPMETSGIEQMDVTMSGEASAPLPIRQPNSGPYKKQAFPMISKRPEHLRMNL
The target is the same in assay [20]. Particulars: at 1 µM.

Sequence of Ribosomal protein S6 kinase alpha-5 (Homo sapiens) (O75582 whole entry, looked up): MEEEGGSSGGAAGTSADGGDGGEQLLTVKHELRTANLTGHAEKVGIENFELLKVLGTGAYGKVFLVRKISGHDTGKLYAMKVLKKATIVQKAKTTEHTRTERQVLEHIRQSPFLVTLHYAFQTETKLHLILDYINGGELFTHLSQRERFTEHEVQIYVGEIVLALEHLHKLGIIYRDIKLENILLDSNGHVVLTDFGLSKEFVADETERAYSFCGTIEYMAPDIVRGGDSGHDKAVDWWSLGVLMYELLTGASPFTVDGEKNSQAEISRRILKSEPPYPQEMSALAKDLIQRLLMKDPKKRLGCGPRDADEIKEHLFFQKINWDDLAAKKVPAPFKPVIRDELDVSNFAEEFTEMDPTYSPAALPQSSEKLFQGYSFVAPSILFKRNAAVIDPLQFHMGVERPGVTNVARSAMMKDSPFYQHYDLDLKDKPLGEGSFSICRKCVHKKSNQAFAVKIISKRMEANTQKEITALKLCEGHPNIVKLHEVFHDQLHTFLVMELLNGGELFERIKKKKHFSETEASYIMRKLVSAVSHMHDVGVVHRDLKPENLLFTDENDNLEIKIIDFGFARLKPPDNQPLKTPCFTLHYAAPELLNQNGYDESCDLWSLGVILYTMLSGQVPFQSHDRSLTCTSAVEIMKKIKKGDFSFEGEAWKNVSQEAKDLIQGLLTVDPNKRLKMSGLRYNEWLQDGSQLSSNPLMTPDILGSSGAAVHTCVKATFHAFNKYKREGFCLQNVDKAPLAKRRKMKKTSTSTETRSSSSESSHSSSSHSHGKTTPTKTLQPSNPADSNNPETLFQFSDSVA
Sequence of RAC-beta serine/threonine-protein kinase (Homo sapiens) (P31751 whole entry): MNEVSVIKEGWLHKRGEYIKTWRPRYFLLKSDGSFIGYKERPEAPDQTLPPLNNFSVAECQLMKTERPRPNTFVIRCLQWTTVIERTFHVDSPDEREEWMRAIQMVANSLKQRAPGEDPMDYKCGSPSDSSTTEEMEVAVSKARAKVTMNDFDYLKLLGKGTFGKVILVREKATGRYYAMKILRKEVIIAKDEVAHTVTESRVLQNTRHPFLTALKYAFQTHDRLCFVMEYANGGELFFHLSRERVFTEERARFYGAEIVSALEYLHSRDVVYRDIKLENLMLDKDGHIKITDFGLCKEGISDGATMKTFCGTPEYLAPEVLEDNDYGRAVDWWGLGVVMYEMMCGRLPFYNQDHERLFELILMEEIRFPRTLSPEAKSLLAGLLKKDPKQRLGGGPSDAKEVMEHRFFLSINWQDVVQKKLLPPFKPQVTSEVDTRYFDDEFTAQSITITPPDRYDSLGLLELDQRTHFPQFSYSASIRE
Sequence of Ribosomal protein S6 kinase alpha-4 (Homo sapiens) (O75676 whole entry, looked up): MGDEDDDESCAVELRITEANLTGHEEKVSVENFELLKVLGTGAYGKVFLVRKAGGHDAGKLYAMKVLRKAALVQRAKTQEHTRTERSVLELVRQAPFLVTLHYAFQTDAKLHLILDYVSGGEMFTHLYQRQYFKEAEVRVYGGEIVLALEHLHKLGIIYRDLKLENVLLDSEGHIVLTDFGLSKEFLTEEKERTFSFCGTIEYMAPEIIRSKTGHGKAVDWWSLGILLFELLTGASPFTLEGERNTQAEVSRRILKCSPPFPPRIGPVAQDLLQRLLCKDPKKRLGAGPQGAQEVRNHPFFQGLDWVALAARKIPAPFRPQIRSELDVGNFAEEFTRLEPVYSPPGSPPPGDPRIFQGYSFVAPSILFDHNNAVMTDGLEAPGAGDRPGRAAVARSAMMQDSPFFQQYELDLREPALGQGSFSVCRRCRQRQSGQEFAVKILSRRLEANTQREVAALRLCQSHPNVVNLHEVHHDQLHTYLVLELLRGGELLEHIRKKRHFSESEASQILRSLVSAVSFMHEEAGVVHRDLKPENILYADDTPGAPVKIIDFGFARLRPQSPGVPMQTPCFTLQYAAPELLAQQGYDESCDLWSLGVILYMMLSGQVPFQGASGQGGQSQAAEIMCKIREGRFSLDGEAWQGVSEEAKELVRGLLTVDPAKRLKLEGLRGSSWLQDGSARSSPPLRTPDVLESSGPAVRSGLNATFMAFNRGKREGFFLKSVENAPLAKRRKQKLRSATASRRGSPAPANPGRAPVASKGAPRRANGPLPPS
Sequence of RAC-alpha serine/threonine-protein kinase (Homo sapiens) (P31749 whole entry): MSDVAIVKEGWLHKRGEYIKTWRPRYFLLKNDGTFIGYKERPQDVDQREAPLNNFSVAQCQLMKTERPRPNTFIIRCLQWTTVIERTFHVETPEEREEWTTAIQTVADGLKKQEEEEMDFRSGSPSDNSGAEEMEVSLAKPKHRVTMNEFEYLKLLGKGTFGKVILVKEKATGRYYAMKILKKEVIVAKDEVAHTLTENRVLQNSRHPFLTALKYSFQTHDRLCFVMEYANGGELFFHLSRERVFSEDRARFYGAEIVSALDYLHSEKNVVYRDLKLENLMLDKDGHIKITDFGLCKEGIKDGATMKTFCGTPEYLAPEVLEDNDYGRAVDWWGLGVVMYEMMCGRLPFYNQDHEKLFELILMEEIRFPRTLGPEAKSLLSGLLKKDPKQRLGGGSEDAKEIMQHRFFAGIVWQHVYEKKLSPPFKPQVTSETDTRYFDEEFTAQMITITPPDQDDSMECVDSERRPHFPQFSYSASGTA
Sequence of RAC-gamma serine/threonine-protein kinase (Homo sapiens) (Q9Y243 whole entry): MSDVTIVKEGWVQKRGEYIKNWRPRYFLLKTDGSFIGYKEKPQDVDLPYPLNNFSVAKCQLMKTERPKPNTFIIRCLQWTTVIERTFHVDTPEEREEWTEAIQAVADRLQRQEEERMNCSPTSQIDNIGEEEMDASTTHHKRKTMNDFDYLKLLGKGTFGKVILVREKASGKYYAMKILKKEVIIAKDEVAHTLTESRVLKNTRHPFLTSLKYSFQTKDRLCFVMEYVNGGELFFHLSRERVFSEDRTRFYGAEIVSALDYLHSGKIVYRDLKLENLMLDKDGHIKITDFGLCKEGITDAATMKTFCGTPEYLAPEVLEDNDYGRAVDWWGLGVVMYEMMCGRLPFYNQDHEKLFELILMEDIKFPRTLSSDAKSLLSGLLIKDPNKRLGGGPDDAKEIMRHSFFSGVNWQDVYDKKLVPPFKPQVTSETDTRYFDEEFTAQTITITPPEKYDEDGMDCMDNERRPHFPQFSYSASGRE

For `COc1cccc(-n2ncc3c(N/N=C/c4ccncc4)ncnc32)c1`, the inhibition (in general, the drop in the measured response relative to a control, in per cent) in assay [1] is 0.24%; in assay [2] it was -0.78%; in assay [3] it was 1.42%; in assay [4], -0.44%; in assay [5], 3.63%; in assay [6], 0.47%. Further, the inhibition in [7] is 1.7%; in assay [8], 1.85%; in assay [9], 5.1%; in [10], 5.17%; in assay [11], -0.11%; in assay [12] it was 3.78%. In addition, the inhibition was determined as 0.53% in assay [13]; 0.77% in assay [14]; 3.86% in [15]; 4.1% in assay [16]; 2.47% in assay [17]; 4.26% in [18]. Further, the inhibition in [19] worked out at 2.67%; in assay [20], 7.24%.

In the case of `CCn1c(-c2nonc2N)nc2c(C#CCN)ncc(OCCCN)c21`, the inhibition in assay [1] was -0.6%; in [2] it was 10.9%; in assay [3] it was -0.31%; in [4], 12.8%; in assay [5], 1.83%; in assay [6], 10%. For the same compound, the inhibition is -5.01% in assay [7]; 6.23% in assay [8]; 0.4% in assay [9]; 7.43% in assay [10]; 6.68% in assay [11]; 13.4% in assay [12]. For the same compound, the inhibition came to 6.58% in assay [13]; 23.4% in assay [14]; 12.1% in assay [15]; 51.5% in assay [16]; 12.9% in assay [17]; 52% in assay [18]. The inhibition came out at 7.3% in assay [19] and 44.7% in [20].

With `NS(=O)(=O)c1ccc(N/C=C2\C(=O)Nc3ccc4ncsc4c32)cc1`, the inhibition in assay [1] turned out to be 0.54%; in assay [2], 0.61%; in assay [3] it was 2.08%; in assay [4] it was 2.38%; in assay [5], 0.65%; in assay [6], 3.15%. In addition, the inhibition in assay [7] is 4.87%; in [8] it was 18.7%; in [9], 8.46%; in assay [10], 6.58%; in assay [11], -1.47%; in assay [12], 10.5%. Moreover, the inhibition was determined as 0.46% in assay [13]; 5.66% in assay [14]; 5.1% in assay [15]; 12.2% in assay [16]; 15.3% in [17]; 50.9% in [18]. Also, the inhibition in [19] worked out at 1.92%; in [20], 13.5%.

Consider `Cc1cc(-c2ccco2)cc(C)c1/C=C/c1cncc(-c2nn[nH]n2)c1`, for which the inhibition was -0.08% in assay [1]; -0.39% in assay [2]; -0.63% in [3]; 0.09% in assay [4]; -0.47% in [5]; -3.85% in assay [7]. The inhibition in [9] is 11.8%; in assay [10] it was 49.9%; in [11], -2.3%; in [12] it was -3.4%; in [13] it was 0.22%; in assay [14], -0.72%. For the same compound, the inhibition in assay [15] was -0.62%; in assay [16], -1.54%; in assay [17], 0.13%; in assay [18], 1.02%; in assay [19], 0.97%; in [20] it was -0.33%.

Take `CCn1c(-c2nonc2N)nc2c(C#CC(C)(C)O)nc(O[C@@H](CN)c3ccccc3)cc21`: the inhibition in assay [1] turned out to be 93.7%; in assay [2] it was 96.4%; in assay [5], 93.3%; in assay [6], 95%; in [7] it was 1.13%; in assay [8], 1.51%. Moreover, the inhibition was found to be 3% in assay [9]; 114% in assay [10]; 29% in assay [11]; 72.8% in assay [12]; 20.8% in assay [13]; 66.2% in assay [14]. For the same compound, the inhibition is 8.67% in assay [15]; 51.3% in assay [16]; 15% in [17]; 61.3% in assay [18]; 13.1% in assay [19]; 58.4% in [20].

For `CCn1c(-c2nonc2N)nc2c(C#CC(C)(C)O)ncc(OCC3CCNCC3)c21`, the inhibition is 60.7% in [1]; 88.2% in assay [2]; 74.2% in [3]; 89.3% in assay [4]; 57.7% in assay [5]; 86% in [6]. For the same compound, the inhibition in [7] turned out to be 4.53%; in [8], 11.1%; in [9], 5.08%; in assay [10], 23.3%; in [11], 3.52%; in assay [12] it was 33.2%. Moreover, the inhibition worked out at 2.36% in assay [13]; 21.1% in assay [14]; 2.98% in assay [15]; 16.2% in [16]; 4.39% in assay [17]; 19.2% in assay [18]. The inhibition in assay [19] worked out at 3.1%; in [20], 15.4%.

On to `NS(=O)(=O)c1ccc(-c2ccc3c(NC(=O)C4CC4)n[nH]c3c2)cc1`, for which the inhibition in assay [1] was 0.97%; in assay [2], 1%; in assay [3], 1.38%; in assay [4], 0.67%; in assay [5] it was 0.25%; in [6], -0.65%. The inhibition was 0.33% in assay [7]; -2.37% in [8]; -0.74% in assay [9]; -0.42% in [11]; -1.48% in assay [12]; 0.24% in assay [13]. The inhibition was 1.84% in assay [14]; 3.18% in assay [15]; 7.98% in [16]; -0.31% in [17]; 4.18% in assay [18]; 0.95% in assay [19]. In addition, the inhibition in [20] was found to be 2.84%.
